Compound activity from PubChem BioAssay.
Sampled rows, rich in hits. Any-hit rate of the full collection: about 3.5%.
Bead autofluor – counter-screen for toxin protease inhibitors: compound fluorescence; compound autofluorescence counterscreen, microsphere flow cytometry; active compounds read high; AID 624483; 360,000 compounds, 3.1% hits; fluorescence intensity (no concentration beside the values); in the data active means fluorescence intensity above about 16000; inconclusive means no clear call, values can overlap the other calls
BoNT-A LC inh2 – blocks Botulinum neurotoxin A light chain protease; 360,000 compounds, 0.17% hits; inhibition, % at 10 µM; AID 588499; multiplex microsphere protease substrate cleavage, flow cytometry; further: plate controls were buffer without enzyme for full effect and enzyme alone for no effect
BJeLR viability – BJeLR cell viability loss | inhibition, % (concentration not given with the values) | BJeLR (HRASV12) viability, CellTiter-Glo ATP luminescence, 48 h | 300,000 compounds, 0.17% hits | AID 1554; in the data active means inhibition above about 50%; inconclusive means no clear call, values can overlap the other calls
BoNT-F LC inh – blocks Botulinum neurotoxin F light chain protease | Multiplex microsphere protease cleavage assay, flow cytometry | inhibition, % at 10 µM | 360,000 compounds, 0.22% hits | AID 588497; in the data active means inhibition above about 35%, passing the limit was not always enough; inconclusive means no clear call, values can overlap the other calls; further: plate controls were buffer without enzyme for full effect and enzyme alone for no effect
Anthrax LF prot – anthrax lethal factor protease inhibition. P15917. multiplex microsphere protease cleavage assay, LF. inhibition, % at 10 µM. 360,000 compounds, 0.12% hits. AID 588501; further: plate controls were buffer without enzyme for full effect and enzyme alone for no effect
Target sequence (P15917 whole entry, looked up): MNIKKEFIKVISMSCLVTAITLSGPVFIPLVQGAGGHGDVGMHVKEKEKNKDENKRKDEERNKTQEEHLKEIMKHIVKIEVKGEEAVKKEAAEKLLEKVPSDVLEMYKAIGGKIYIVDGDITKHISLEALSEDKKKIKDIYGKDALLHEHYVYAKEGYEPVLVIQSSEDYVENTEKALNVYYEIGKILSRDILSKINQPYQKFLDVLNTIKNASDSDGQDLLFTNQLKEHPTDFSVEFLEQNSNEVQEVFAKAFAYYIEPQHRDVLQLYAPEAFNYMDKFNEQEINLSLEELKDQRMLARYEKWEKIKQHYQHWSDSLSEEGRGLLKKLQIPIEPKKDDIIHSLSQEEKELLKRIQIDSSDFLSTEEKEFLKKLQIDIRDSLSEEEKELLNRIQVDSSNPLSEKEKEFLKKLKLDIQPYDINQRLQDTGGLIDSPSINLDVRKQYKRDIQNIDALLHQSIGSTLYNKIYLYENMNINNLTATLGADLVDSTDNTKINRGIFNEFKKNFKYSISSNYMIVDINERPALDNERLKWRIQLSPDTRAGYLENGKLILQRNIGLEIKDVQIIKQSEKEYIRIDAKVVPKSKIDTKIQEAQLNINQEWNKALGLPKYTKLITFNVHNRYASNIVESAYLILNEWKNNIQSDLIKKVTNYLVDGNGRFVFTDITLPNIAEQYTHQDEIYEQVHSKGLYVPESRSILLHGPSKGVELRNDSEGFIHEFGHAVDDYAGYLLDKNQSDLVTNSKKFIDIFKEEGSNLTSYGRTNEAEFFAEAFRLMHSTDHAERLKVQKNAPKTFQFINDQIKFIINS
* marks the source's active call; other numbers are inactive results; ? = inconclusive; nt = no result shown. Unless noted, no stated cut-off is given here; in the data, active means inhibition above about 30%; inconclusive means no clear call, values can overlap the other calls; inactive means below that.

SMILES	Bead autofluor	BoNT-A LC inh2	BJeLR viability	BoNT-F LC inh	Anthrax LF prot
CC1(C(=O)Nc2ccc(Cl)c(Cl)c2)CCN1C(=O)Cc1ccc(-c2ccccc2)cc1 (stereo not drawn)	4110	0	nt	-3	-2
O=C(Cn1cc([N+](=O)[O-])cn1)Nc1ccn(Cc2c(F)c(F)c(F)c(F)c2F)n1	22598*	0	0	-1	-1
Cc1ccc(SCCNC(=O)CN(c2ccc3c(c2)OCO3)S(C)(=O)=O)cc1	2144	-1	0	-2	-3
O=C(NCCCN1CCOCC1)C(=O)NCC1OCCN1S(=O)(=O)c1ccc(Cl)cc1 (stereo not drawn)	2845	0	nt	-5	-10
OC[C@@H]1CN(Cc2ccncc2)C[C@H](n2cnc3c(NC4CCCC4)ncnc32)O1	2844	0	nt	2	5
CCOC(=O)c1nn(-c2ccc(OCC)cc2)c2nc(CC(C)C)c(C#N)c(=O)n12	16776*	-2	-10	-4	-3
O=C(OCc1ccc(F)cc1)c1ccc2c(c1)-c1ccccc1C2=O	2485	3	-12	10	2
O=C(NCc1ccco1)c1ccccc1NS(=O)(=O)c1ccc(Br)s1	22236*	0	10	0	-4
CC(C)NC(=S)NNC(=O)C12CC3CC(CC(C3)C1)C2	24739*	?	6	-2	-3
CCN(CC)CCNC(=O)CCn1c(=S)[nH]c2cc3c(cc2c1=O)OCO3	5237	0	2	-2	-2
CC1(C)CC(=O)C(CC(=O)Nc2cc(C(F)(F)F)ccc2Cl)C(=O)C1	4371	0	-4	1	0
O=C(NC1CCCCC1)C1CCN(C(=O)NCc2ccccc2)CC1	16321*	1	-6	2	-2
O=C1CSC(=Nc2ccc(Cl)cc2)N1	4330	0	-8	23	2
COc1ccccc1CNC(=O)c1cnccn1	17158*	-3	0	-4	-6
Cc1ccc(C(=O)Sc2cccccc2=O)cc1	2925	-2	104*	-18	7
COc1ccc(CC(=O)NCc2ccccc2Cl)cc1S(=O)(=O)N1CCOCC1	23297*	0	7	-1	1
COc1cc(C)ccc1OCc1cc(C(=O)NCCN2CCOCC2)no1	5570	2	5	5	0
CCOc1ccccc1-n1c(CN2CCN(C(=O)c3ccco3)CC2)nc2ccccc2c1=O	23399*	-1	2	-3	-3
OC[C@@H]1CN(Cc2ccc(Cl)cc2)C[C@H](n2cnc3c(N4CCCC4)ncnc32)O1	3588	0	nt	-1	8
CC(C)CCn1c(CN2CCN(Cc3ccccc3)CC2)nc2c1c(=O)[nH]c(=O)n2C	22665*	-1	-13	-1	-1
COc1ccc(C(=O)Cc2ccc(OC)c(OC)c2)cc1	7424	-1	6	-15	-6
Cn1c(=O)oc2cc(S(=O)(=O)NCCC(=O)NCCc3ccc(Cl)cc3)ccc21	19293*	2	7	1	-9
O=C(c1ccco1)N1CCN(C(=O)c2ccco2)CC1	4107	1	nt	5	0
CCOc1ccc(NC(=S)NC(=O)c2ccco2)cc1	3267	-1	-6	-18	-5
CCOC(=O)C1=C(C)OC(N)=C(C#N)C1c1cccs1 (stereo not drawn)	4194	-1	-6	-7	-3
SMILES	Bead autofluor	BoNT-A LC inh2	BJeLR viability	BoNT-F LC inh	Anthrax LF prot
OC(CSc1c(Cl)cccc1Cl)CN1CCN(c2ccccc2F)CC1 (stereo not drawn)	20273*	0	18	-6	-2
COc1ccc(C2CC(C(F)(F)F)n3nc(C(=O)NCCN4CCOCC4)cc3N2)cc1 (stereo not drawn)	17087*	-1	9	-4	-2
O=C(c1ccc(CNS(=O)(=O)c2cccc(C(F)(F)F)c2)cc1)N1CCOCC1	22700*	?	-2	1	-2
COc1cccc(NC(=O)NCCCSC2CCCCC2)c1	21430*	-2	-1	-4	-3
CNC(=O)c1ccc2cc(OC)c(OC)cc2c1	3788	0	nt	-2	2
COc1cc(NS(=O)(=O)c2ccc(NC(=O)c3ccc(C)o3)cc2)nc(OC)n1	16150*	?	1	19	-8
COc1ccccc1C(CNC(=O)CCNS(=O)(=O)c1ccc(Br)cc1)N1CCCC1 (stereo not drawn)	5481	0	nt	0	3
Cc1ccc(OCC(=O)O/N=C(\N)Cc2ccc([N+](=O)[O-])cc2)cc1C	3940	0	-6	?	0
CC(NC(=O)C1CCC(C)(C(=O)O)C1(C)C)c1ccccc1 (stereo not drawn)	3789	-3	-4	-14	-7
Oc1ccccc1N=Nc1nc(-c2ccccc2)c(-c2ccccc2)[nH]1	3051	-1	67*	-22	-7
Cc1ccc(NC(=O)C2(C)CCN2Cc2cccc3c2OCO3)cc1O (stereo not drawn)	3822	0	nt	-6	2
O=C(CCCN1C(=O)CCC1=O)Nc1ccccc1F	22328*	4	-4	4	2
COc1ccc(C2CC(=O)N3CN(Cc4ccco4)CSC3=C2C#N)cc1 (stereo not drawn)	20177*	?	1	2	1
CCc1ccc(N2CN(Cc3cccnc3)CNC2=S)cc1	4108	0	-3	3	-3
Cc1ccc(/C=N/NC(=O)c2ccco2)s1	25160*	-3	-2	-4	-1
CCOC(=O)C1=NN(N=O)C2(CC(=O)N(c3cc(C)cc(C)c3)C2=O)C1 (stereo not drawn)	24546*	-4	-9	-9	-2
CC(C)NS(=O)(=O)c1ccc(OCC(=O)N2CCN(Cc3ccc4c(c3)OCO4)CC2)c(Cl)c1	20603*	0	8	1	0
CC(C)Oc1ccc(OCCNC2CCCC2)cc1	20103*	2	-4	1	0
CCOC(=O)C1C(=O)NC(N2CCN(Cc3ccccc3)CC2)=NC1c1ccccc1 (stereo not drawn)	11601	-1	0	-8	-5
COc1cc(OC)nc(NC2OC(=O)c3ccccc32)n1 (stereo not drawn)	16622*	-2	-2	-5	-5
Cc1ccc(C2CC(=O)c3cnc(N4CCN(c5ccccc5)CC4)nc3C2)cc1 (stereo not drawn)	9394	-1	3	-6	-8
CCCn1c(SCC(=O)Nc2ccccc2C(=O)OC)nc2c1c(=O)n(C)c(=O)n2C	20496*	-2	10	-1	2
CCC(Oc1ccccc1OC)C(=O)Nc1ccc2c(c1)OCCO2 (stereo not drawn)	3490	0	1	9	12
C=CCn1c(SCC(=O)c2cc(C)n(Cc3cccs3)c2C)nnc1-c1ccncc1	3140	1	4	0	2
C=CCn1c(O)c(C(CC)=NCCN2CCOCC2)c(=O)[nH]c1=O	19747*	5	5	10	-2
CC1(C)CC(NC(=O)C23CCC(C)(C2Br)C3(C)C)CC(C)(C)N1 (stereo not drawn)	3593	6	0	35*	5
